From the supplement of paper PMC10849652
Targets with a hit are over-represented here; the source holds about 7,900 in all. About 0.6% of all pairs of compound and target were hits.

Columns and labels:
Test in all cases: log2 fold change, soluble protein after heating vs DMSO (PISA); higher = thermal stabilisation; K562 cells, 10 uM, 30 min; active = over 0.2 and 3.5 SD of the protein, either way, in both replicates (recomputed)
[1] = compound: CN1CCN(CCOc2cc(OC3CCOCC3)c3c(Nc4c(Cl)ccc5c4OCO5)ncnc3c2)CC1 [saracatinib]
Outline: (§1)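 For each measurement, 10 μM compound was applied for 30 min to K562 cells at 2×10^6 cells/mL. Aliquots were heated for 3 min across 48°C-58°C, pooled, and extracted in PBS with 0.5% NP-40 at 4°C; the supernatant after 21,000xg for 90 min was soluble protein. This was quantified by TMTpro 16plex LC-MS/MS with channel sums equalised, and thermal stability was reported relative to control samples from duplicates, on a log2 fold-change scale.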

[2] = compound: CN1CCN(c2nc(C3=C(c4c[nH]c5ccccc45)C(=O)NC3=O)c3ccccc3n2)CC1 [sotrastaurin]
Outline: as §1

[3] = compound: CN1CC[C@H](c2c(O)cc(O)c3c(=O)cc(-c4ccccc4Cl)oc23)[C@H](O)C1 [alvocidib]
Outline: as §1

[4] = compound: CN1CCc2c(c3ccccc3n2Cc2ccc(C(=O)NO)cc2)C1 [Tubastatin A]
Outline: as §1

[5] = compound: CNC(=O)C1=CC=CC=C1NC2=NC(=NC=C2Cl)NC3=C(C=C(C=C3)N4CCOCC4)OC
Outline: as §1

[6] = compound: CNC(=O)c1ccc(Nc2ncc(C(F)(F)F)c(NCc3nccnc3N(C)S(C)(=O)=O)n2)cc1 [defactinib]
Outline: as §1

[7] = compound: CNCc1ccc(-c2[nH]c3cc(F)cc4c3c2CCNC4=O)cc1 [rucaparib]
Outline: as §1

[8] = compound: CNc1nc(-c2ccc3c(N)n[nH]c3c2)cc(N2C[C@@H](C(=O)NC3CCCCC3)CC[C@H]2C)n1
Outline: as §1

[9] = compound: COC(=O)N[C@@H](C)CNc1nccc(-c2cn(C(C)C)nc2-c2cc(Cl)cc(NS(C)(=O)=O)c2F)n1 [encorafenib]
Outline: as §1

[10] = compound: COC(=O)[C@H](CCSC)NC(=O)C1=C(C=C(C=C1)NC[C@H](CS)N)C2=CC=CC=C2
Outline: as §1

[11] = compound: COC1=CC=C(C=C1)CN2C=CC3=C2C=C(C=C3)C(=O)NO
Outline: as §1

[12] = compound: CON(C)C(=O)N1N=C(c2cc(F)ccc2F)S[C@@]1(CCCN)c1ccccc1 [filanesib]
Outline: as §1

[13] = compound: CO[C@H]1C[C@@H]2CC[C@@H](C)[C@@](O)(O2)C(=O)C(=O)N2CCCC[C@H]2C(=O)O[C@H]([C@H](C)C[C@@H]2CC[C@H](n3cnnn3)[C@H](OC)C2)CC(=O)[C@H](C)/C=C(\C)[C@@H](O)[C@@H](OC)C(=O)[C@H](C)C[C@H](C)/C=C/C=C/C=C/1C [zotarolimus]
Outline: as §1

[14] = compound: COc1cc(C(=O)O)ccc1NC(=O)[C@@H]1N[C@@H](CC(C)(C)C)[C@](C#N)(c2ccc(Cl)cc2F)[C@H]1c1cccc(Cl)c1F [idasanutlin]
Outline: as §1

[15] = compound: COc1cc(Nc2ncc3c(n2)-c2ccc(Cl)cc2C(c2c(F)cccc2OC)=NC3)ccc1C(=O)O [alisertib]
Outline: as §1

[16] = compound: COc1cc2nc(-c3cc(F)ccc3O)nc(N[C@@H]3CNC[C@H]3C(C)(C)O)c2cc1OC
Outline: as §1

[17] = compound: COc1cc2ncnc(Nc3ccc(F)c(Cl)c3)c2cc1OCCCN1CCOCC1 [gefitinib]
Outline: as §1

[18] = compound: COc1cccc2cc(-c3nc([C@H]4CC[C@H](C(=O)O)CC4)n4ncnc(N)c34)[nH]c12
Outline: as §1

[19] = compound: CS(=O)(=O)CCNCc1ccc(-c2ccc3ncnc(Nc4ccc(OCc5cccc(F)c5)c(Cl)c4)c3c2)o1 [lapatinib]
Outline: as §1

[20] = compound: CS(=O)(=O)N1CCN(Cc2cc3nc(-c4cccc5[nH]ncc45)nc(N4CCOCC4)c3s2)CC1 [pictilisib]
Outline: as §1

Measured: log2 fold change

TRAPPC11 (UniProt Q7Z392)
inactive: [1] -0.043 | [2] -0.041 | [3] -0.085 | [4] 0 | [5] -0.028 | [6] -0.075 | [7] 0.051 | [8] -0.027 | [9] 0.035 | [10] -0.031 | [11] 0.015 | [12] -0.018 | [13] 0.024 | [14] -0.039 | [15] -0.052 | [16] -0.03 | [17] -0.012 | [18] -0.019 | [19] -0.014 | [20] 0.042

TRAM1 (UniProt Q15629)
inactive: [1] -0.007 | [2] -0.025 | [3] -0.02 | [4] -0.052 | [5] -0.208 | [6] -0.029 | [7] -0.132 | [8] 0 | [9] 0.179 | [10] -0.052 | [11] -0.188 | [12] -0.218 | [13] -0.103 | [14] -0.119 | [15] -0.067 | [16] 0.24 | [17] -0.066 | [18] 0.005 | [19] -0.092 | [20] -0.163

TSEN2 (UniProt Q8NCE0)
UniProt Q8NCE0, sequence (Q8NCE0 whole entry, looked up): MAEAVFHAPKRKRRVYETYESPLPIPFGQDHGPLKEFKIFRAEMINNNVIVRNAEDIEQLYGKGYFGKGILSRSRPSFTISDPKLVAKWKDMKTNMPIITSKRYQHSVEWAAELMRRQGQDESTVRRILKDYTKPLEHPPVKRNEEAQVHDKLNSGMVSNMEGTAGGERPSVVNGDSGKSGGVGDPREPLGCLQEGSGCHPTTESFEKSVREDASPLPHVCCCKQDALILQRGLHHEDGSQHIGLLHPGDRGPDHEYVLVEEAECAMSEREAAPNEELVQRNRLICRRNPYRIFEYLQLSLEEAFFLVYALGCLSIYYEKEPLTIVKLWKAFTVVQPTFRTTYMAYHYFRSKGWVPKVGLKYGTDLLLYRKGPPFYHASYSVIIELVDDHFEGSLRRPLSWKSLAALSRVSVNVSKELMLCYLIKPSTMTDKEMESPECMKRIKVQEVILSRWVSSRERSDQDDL
inactive: [1] -0.014 | [2] -0.186 | [3] -0.044 | [4] -0.024 | [5] -0.042 | [6] -0.009 | [7] 0.007 | [8] -0.005 | [9] -0.068 | [10] -0.049 | [11] 0.018 | [12] 0.043 | [13] 0 | [14] -0.065 | [15] -0.075 | [16] 0.077 | [17] 0.028 | [18] 0.114 | [19] -0.015 | [20] 0.013

XPO5 (UniProt Q9HAV4)
inactive: [1] 0 | [2] -0.087 | [3] -0.102 | [4] -0.03 | [5] 0.008 | [6] -0.142 | [7] -0.028 | [8] 0.026 | [9] 0.054 | [10] -0.004 | [11] 0.019 | [12] -0.122 | [13] 0.023 | [14] -0.055 | [15] -0.008 | [16] -0.068 | [17] -0.008 | [18] -0.052 | [19] -0.004 | [20] -0.034

TNPO1 (UniProt Q92973)
inactive: [1] 0.034 | [2] -0.062 | [3] -0.141 | [4] -0.064 | [5] -0.013 | [6] -0.123 | [7] -0.04 | [8] 0.009 | [9] 0.029 | [10] 0.006 | [11] -0.008 | [12] -0.096 | [13] 0.012 | [14] -0.023 | [15] -0.074 | [16] -0.156 | [17] -0.001 | [18] -0.012 | [19] -0.005 | [20] -0.02

TMEM177 (UniProt Q53S58)
UniProt Q53S58, sequence (Q53S58 whole entry, looked up): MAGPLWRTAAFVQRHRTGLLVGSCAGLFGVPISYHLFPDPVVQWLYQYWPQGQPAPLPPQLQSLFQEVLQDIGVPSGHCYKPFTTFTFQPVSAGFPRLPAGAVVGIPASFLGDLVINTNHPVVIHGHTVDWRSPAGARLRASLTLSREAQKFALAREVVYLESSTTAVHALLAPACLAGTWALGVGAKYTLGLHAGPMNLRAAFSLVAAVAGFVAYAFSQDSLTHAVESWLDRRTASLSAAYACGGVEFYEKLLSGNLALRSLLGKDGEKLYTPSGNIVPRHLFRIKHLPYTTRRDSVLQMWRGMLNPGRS
inactive: [1] 0.078 | [2] 0.014 | [3] 0.031 | [4] 0.08 | [5] 0.005 | [6] -0.046 | [7] 0.009 | [8] -0.003 | [9] -0.02 | [10] 0.024 | [11] -0.037 | [12] -0.115 | [13] 0.019 | [14] -0.077 | [15] -0.199 | [16] -0.154 | [17] 0.077 | [18] 0.086 | [19] -0.016 | [20] 0.151

TOP2A isoform 4 (UniProt P11388)
inactive: [1] -0.168 | [2] 0.006 | [3] 0.261 | [4] 0.103 | [5] 0.102 | [6] 0.438 | [7] 0.434 | [8] 0.273 | [9] 0.288 | [10] -0.086 | [11] 0.052 | [12] 0.486 | [13] 0.079 | [14] 0.24 | [15] -0.144 | [16] -0.029 | [17] -0.042 | [18] -0.4 | [19] 0.13 | [20] -0.071

VWA8 (UniProt A3KMH1)
inactive: [1] -0.012 | [2] -0.003 | [3] -0.046 | [4] 0.072 | [5] 0.006 | [6] -0.017 | [7] 0.008 | [8] -0.013 | [9] 0.003 | [10] -0.049 | [11] -0.025 | [12] -0.052 | [13] -0.027 | [14] -0.119 | [15] -0.037 | [16] 0.006 | [17] 0.011 | [18] 0.077 | [19] 0 | [20] 0.01

VPS41 (UniProt P49754)
inactive: [1] -0.02 | [2] -0.077 | [3] -0.046 | [4] 0.034 | [5] -0.055 | [6] -0.041 | [7] 0.023 | [8] -0.001 | [9] -0.011 | [10] 0.103 | [11] 0.004 | [12] -0.085 | [13] 0.015 | [14] -0.068 | [15] 0.038 | [16] -0.032 | [17] -0.002 | [18] -0.063 | [19] 0.008 | [20] -0.028

USP24 (UniProt Q9UPU5)
UniProt Q9UPU5, sequence (Q9UPU5 whole entry, looked up): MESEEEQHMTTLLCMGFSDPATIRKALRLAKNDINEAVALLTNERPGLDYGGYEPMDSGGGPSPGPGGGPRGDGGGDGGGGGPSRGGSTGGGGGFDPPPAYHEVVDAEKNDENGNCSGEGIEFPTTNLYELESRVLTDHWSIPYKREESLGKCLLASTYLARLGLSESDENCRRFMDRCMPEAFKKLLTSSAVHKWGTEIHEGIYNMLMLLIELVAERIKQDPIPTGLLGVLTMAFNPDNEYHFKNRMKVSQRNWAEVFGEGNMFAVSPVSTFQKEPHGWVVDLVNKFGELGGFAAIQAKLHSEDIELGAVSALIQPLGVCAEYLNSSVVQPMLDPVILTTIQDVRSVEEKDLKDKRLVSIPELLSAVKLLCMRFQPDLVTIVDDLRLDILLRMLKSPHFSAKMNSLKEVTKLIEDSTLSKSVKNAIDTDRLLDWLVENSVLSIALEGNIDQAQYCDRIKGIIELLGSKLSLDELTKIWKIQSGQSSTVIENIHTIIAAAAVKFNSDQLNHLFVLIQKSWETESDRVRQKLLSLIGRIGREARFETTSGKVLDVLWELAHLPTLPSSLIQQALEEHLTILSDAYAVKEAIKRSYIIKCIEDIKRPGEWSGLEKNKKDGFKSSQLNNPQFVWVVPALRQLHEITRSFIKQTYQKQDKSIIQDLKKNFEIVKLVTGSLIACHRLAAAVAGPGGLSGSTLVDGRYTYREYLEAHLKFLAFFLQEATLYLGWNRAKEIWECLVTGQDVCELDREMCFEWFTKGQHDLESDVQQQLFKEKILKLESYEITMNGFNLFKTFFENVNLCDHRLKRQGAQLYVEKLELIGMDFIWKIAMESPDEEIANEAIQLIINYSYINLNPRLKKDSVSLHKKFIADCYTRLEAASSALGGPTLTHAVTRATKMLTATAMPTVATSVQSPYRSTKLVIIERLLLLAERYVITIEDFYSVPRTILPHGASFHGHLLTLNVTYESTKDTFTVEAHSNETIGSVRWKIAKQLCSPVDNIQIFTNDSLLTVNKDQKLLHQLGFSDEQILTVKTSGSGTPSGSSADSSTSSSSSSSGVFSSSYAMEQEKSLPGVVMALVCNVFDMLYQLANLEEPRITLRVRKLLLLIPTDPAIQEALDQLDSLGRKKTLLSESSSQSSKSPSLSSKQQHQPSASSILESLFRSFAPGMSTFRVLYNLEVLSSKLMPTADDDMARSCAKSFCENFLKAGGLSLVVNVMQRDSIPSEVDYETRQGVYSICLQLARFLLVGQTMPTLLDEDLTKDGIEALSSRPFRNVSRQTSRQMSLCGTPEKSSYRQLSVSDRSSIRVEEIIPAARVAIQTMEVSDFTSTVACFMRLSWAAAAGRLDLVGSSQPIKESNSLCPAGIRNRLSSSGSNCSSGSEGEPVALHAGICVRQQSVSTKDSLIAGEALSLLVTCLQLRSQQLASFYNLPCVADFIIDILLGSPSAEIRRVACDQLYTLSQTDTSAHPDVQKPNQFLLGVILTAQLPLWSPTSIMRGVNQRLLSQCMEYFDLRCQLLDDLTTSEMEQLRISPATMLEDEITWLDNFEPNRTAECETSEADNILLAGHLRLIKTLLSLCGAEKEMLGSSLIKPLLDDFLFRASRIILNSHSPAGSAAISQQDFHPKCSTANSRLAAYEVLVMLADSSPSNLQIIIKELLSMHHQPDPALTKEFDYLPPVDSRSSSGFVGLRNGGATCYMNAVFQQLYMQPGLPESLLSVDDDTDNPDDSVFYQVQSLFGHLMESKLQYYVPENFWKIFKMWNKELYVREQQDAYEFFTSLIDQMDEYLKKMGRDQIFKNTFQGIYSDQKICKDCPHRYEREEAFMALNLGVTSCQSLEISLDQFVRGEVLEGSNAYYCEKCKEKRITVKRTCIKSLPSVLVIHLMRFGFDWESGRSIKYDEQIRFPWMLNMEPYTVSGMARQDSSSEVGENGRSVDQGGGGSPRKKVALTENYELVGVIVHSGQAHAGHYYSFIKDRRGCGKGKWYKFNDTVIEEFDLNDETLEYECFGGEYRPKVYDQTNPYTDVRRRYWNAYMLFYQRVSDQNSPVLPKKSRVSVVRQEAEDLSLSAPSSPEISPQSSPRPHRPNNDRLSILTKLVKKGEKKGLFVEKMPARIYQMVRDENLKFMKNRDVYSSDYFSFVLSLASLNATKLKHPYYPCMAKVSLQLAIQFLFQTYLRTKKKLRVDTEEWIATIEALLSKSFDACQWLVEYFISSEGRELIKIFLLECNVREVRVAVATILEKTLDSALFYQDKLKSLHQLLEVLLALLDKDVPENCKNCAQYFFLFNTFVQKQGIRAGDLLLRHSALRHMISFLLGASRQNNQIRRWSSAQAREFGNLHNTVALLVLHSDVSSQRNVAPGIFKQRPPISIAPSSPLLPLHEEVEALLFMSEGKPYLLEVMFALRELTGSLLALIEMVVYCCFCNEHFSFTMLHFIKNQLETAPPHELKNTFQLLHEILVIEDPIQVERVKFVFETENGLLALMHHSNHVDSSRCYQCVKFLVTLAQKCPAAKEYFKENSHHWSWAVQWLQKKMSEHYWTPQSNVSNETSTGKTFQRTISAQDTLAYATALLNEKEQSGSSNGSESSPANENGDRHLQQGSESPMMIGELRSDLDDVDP
active: [13] 0.397 | [14] -0.342 | [18] 0.385
inactive: [1] 0.033 | [2] 0.092 | [3] -0.061 | [4] -0.143 | [5] 0.034 | [6] -0.079 | [7] -0.03 | [8] 0.278 | [9] 0.048 | [10] -0.034 | [11] -0.03 | [12] -0.179 | [15] -0.008 | [16] 0.116 | [17] 0.099 | [19] 0.019 | [20] 0.258

WDR18 (UniProt Q9BV38)
inactive: [1] 0.057 | [2] -0.001 | [3] -0.027 | [4] 0.008 | [5] -0.032 | [6] -0.051 | [7] -0.009 | [8] -0.038 | [9] 0.001 | [10] 0.003 | [11] -0.04 | [12] 0.02 | [13] -0.024 | [14] 0.039 | [15] -0.041 | [16] 0.056 | [17] 0.024 | [18] 0.035 | [19] 0.005 | [20] -0.004

TOM1 isoform 2 (UniProt O60784)
inactive: [1] 0.033 | [2] -0.132 | [3] 0.001 | [4] 0.132 | [5] -0.025 | [6] -0.087 | [7] -0.024 | [8] -0.043 | [9] 0.009 | [10] 0.089 | [11] -0.118 | [12] -0.031 | [13] -0.001 | [14] 0.056 | [15] -0.002 | [16] -0.039 | [17] -0.031 | [18] 0 | [19] 0.014 | [20] -0.154

TUBA4A (UniProt P68366)
UniProt P68366, sequence (P68366 whole entry, looked up): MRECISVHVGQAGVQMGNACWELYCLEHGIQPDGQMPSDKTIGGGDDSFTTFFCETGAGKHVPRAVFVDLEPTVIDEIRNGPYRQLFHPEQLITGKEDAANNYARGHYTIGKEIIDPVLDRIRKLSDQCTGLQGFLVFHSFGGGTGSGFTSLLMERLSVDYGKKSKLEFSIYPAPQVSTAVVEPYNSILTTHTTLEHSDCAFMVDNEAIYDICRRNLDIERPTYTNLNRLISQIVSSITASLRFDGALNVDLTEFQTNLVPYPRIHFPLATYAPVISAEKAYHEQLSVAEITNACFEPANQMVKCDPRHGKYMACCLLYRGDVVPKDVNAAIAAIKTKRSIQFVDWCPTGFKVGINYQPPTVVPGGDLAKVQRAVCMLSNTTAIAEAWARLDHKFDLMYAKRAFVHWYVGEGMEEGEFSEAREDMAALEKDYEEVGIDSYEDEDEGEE
inactive: [1] 0.045 | [2] -0.012 | [3] -0.048 | [4] -0.051 | [5] -0.039 | [6] -0.024 | [7] -0.046 | [8] 0.038 | [9] -0.012 | [10] 0.013 | [11] 0.032 | [12] -0.108 | [13] 0.044 | [14] -0.108 | [15] -0.027 | [16] -0.043 | [17] 0.019 | [18] 0.071 | [19] 0.04 | [20] 0.04

UBAP1 isoform 4 (UniProt Q9NZ09)
UniProt Q9NZ09, sequence (Q9NZ09 whole entry, looked up): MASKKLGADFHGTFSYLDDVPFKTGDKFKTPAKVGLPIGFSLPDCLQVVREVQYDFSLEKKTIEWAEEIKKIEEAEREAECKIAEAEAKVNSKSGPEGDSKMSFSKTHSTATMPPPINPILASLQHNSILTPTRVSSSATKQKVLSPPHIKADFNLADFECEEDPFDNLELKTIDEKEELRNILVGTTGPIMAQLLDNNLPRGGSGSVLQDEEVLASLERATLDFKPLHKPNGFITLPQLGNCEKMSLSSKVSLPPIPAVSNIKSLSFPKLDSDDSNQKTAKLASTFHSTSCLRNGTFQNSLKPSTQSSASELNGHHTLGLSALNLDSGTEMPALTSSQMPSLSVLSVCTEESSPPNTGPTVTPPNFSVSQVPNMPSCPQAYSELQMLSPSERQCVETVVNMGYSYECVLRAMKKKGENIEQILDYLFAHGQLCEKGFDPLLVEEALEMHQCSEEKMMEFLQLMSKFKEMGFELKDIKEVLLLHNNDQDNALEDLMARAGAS
inactive: [1] -0.023 | [2] -0.032 | [3] -0.038 | [4] 0.007 | [5] -0.028 | [6] -0.08 | [7] 0.089 | [8] -0.053 | [9] -0.05 | [10] 0.006 | [11] -0.018 | [12] 0.078 | [13] 0.045 | [14] -0.014 | [15] -0.034 | [16] -0.017 | [17] 0.088 | [18] -0.018 | [19] 0.23 | [20] -0.005

UBE2E3 (UniProt Q969T4)
UniProt Q969T4, sequence (Q969T4 whole entry, looked up): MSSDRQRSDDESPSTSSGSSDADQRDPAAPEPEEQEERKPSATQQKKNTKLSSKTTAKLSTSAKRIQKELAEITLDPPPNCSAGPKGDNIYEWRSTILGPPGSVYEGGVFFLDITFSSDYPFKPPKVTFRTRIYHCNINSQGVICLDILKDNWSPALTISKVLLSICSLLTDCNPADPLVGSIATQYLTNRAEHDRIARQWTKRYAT
inactive: [1] -0.03 | [2] -0.044 | [3] -0.085 | [4] -0.074 | [5] 0.067 | [6] -0.162 | [7] -0.014 | [8] -0.022 | [9] 0.017 | [10] -0.067 | [11] -0.077 | [12] -0.046 | [13] -0.013 | [14] -0.075 | [15] -0.045 | [16] 0.108 | [17] -0.076 | [18] 0.022 | [19] -0.021 | [20] 0.089

UCHL5 (UniProt Q9Y5K5)
UniProt Q9Y5K5, sequence (Q9Y5K5 whole entry, looked up): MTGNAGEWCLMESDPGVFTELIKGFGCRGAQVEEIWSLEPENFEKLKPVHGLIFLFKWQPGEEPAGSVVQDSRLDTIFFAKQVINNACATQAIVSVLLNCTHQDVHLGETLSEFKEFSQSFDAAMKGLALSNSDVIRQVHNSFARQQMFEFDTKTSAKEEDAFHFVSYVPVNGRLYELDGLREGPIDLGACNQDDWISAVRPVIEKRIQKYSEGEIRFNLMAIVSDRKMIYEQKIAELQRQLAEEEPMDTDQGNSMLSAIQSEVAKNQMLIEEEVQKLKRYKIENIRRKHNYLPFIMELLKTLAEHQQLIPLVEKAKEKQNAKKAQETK
inactive: [1] -0.044 | [2] -0.057 | [3] -0.097 | [4] 0.148 | [5] 0.013 | [6] -0.107 | [7] 0.074 | [8] -0.001 | [9] 0.091 | [10] -0.028 | [11] 0.023 | [12] -0.035 | [13] 0.026 | [14] -0.044 | [15] -0.048 | [16] 0.04 | [17] 0.008 | [18] -0.031 | [19] -0.023 | [20] 0.012
